Test results from ChEMBL document CHEMBL1157539, “Thousands of chemical starting points for antimalarial lead identification” (Nature, 2010).

Tests used:
Format in all cases: functional
Plasmodium falciparum [1] = experiment: GSK_TCMDC: Inhibition of Plasmodium falciparum 3D7 in whole red blood cells, using parasite LDH activity as an index of growth. Test compounds present at 2uM
Plasmodium falciparum [2] = experiment: GSK_TCMDC: Inhibition of Plasmodium falciparum Dd2 in whole red blood cells, using parasite LDH activity as an index of growth. Test compounds present at 2uM
HepG2 = experiment: GSK_TCMDC: Percent inhibition of human HepG2 cell line. Test compounds present at 10uM.

Structure (SMILES)	Inhibition (Plasmodium falciparum [1]) [%]	Inhibition (Plasmodium falciparum [2]) [%]	Inhibition (HepG2) [%]
CCOc1cc(C(=O)NC2CCN(Cc3ccccc3)CC2)ccc1-c1nc2cc(Cl)ccc2[nH]1	100	84	10
COc1cc2nc(Nc3ccc4c(ccn4Cc4ccccc4)c3)nc(Nc3ccc4c(ccn4Cc4ccccc4)c3)c2cc1OC	89	80	0
O=C(Nc1ccc(OC2CCN(Cc3ccsc3)C2)c(Cl)c1)c1cccs1.O=C(O)C(F)(F)F (configuration not stated)	91	87	0
COc1ccc(-c2cnc3ccc(NC4CCC(O)CC4)nn23)cn1 (configuration not stated)	98	73	54
COc1ccc(-n2ccnc2)cc1CNC1CCN(CC2Cn3c(=O)ccc4ccc(F)c2c43)CC1.O=C(O)C(F)(F)F (configuration not stated)	99	18	25
CCC(C)c1ccc(Nc2nc(C)cc(N(CC)CCCN3CCCCC3)n2)cc1.O=C(O)C(F)(F)F (configuration not stated)	100	83	55
COc1ccc(NC(=O)c2cn(-c3ccc(C(C)(C)C)cc3)nc2C)cc1N1CCN(C)CC1	96	71	33
Cl.Fc1cc(CN2CCCC2)ccc1OCCCN1CCN(c2cccc(Cl)c2Cl)CC1	82	15	67
CNc1ccc(CNCc2ccc(-c3ccc(-c4nc5cc(F)ccc5[nH]4)cc3)cc2)cc1.O=C(O)C(F)(F)F	100	95	38
CC(=O)N1N=C(c2[nH]c3ccc(Br)cc3c2C)OC1c1ccccc1 (configuration not stated)	86	68	8
Cc1ccc2[nH]c(-c3ccccc3N)cc2c1	97	8	11
O=C(Nc1ccc(C(F)(F)F)cc1)c1cc(Br)cnc1NCCCn1ccnc1	99	98	32
Cc1ccccc1C1CCN(C2CCC(NC(=O)/C=C/c3ccc(Cl)cc3)CC2)CC1 (configuration not stated)	99	25	78
Nc1nccc(-c2ccc3c(-c4cccc(F)c4)cnc(N)c3c2)n1	93	44	41
COc1ccc2nccc([C@@H](O)CN3CCC(NC(=O)CCC(=O)c4cc(C(C)(C)C)ccc4OC)CC3)c2c1	94	51	26
CC1CCCN(C(=O)C(C)Nc2cc(Cl)ccc2N2CCOCC2)C1 (configuration not stated)	100	96	0
CCCCC(CCCC)CN1C(=O)C(c2ccccc2)(c2ccccc2)N=C1N.O=CO	96	96	28
Cc1ccc(Nc2nc(NN=Cc3ccc(-c4ccc([N+](=O)[O-])cc4)o3)nc(N3CCOCC3)n2)cc1Cl	95	47	12
COc1cccc(C(=O)NCc2cccs2)c1OCc1ccccc1	96	0	0
O=C(/C=C/c1ccc(Cl)c(Cl)c1)N1CCC(NCc2ccc3[nH]ccc3c2)CC1	97	1	44
CCCNCc1ccc(-c2ccc(CN(CCOC)C(=O)c3nn(-c4ccccc4)nc3C)cc2)nc1.O=C(O)C(F)(F)F	99	71	18
Cc1cc(=NN=Cc2ccc(F)cc2)c2cc(F)ccc2[nH]1	100	61	6
CC(C)NCc1cccc(-c2ccc(-c3nc4ccccc4[nH]3)cc2)c1.O=C(O)C(F)(F)F	100	66	4
COc1ccc2nccc([C@@H](O)CN3CCC(NC(=O)c4ccc(C5(C(F)(F)F)N=N5)cc4)CC3)c2c1	97	41	8
CN1CCN(c2ccnc3cc4c(cc23)N(C(=O)Nc2ccc(-c3ccncc3)c3ccccc23)CC4)CC1.Cl	100	97	10
COc1ccc(Cc2nc(/N=C(\N)Nc3ccccc3)ccc2OC)cc1	93	68	40
CCC(CC)n1cc2c(ccc3nc(N)nc(N)c32)n1	91	0	61
C[C@@H](CC1CCCCC1)OC(=O)N(C)[C@@H]1CCN(C#N)C1	95	96	5
COc1cc(CNC[C@@H](O)[C@H](Cc2ccccc2)NC(=O)c2cc(C3CCCC3)cc(N3CCCS3(=O)=O)c2)cc(OC)c1.Cl	95	94	31
